Results on 25 molecules are retold here after PubChem BioAssay (EPA / NIEHS).

SMILES strings stand for the structures. The source made the active and inactive calls. Rule for the calls: active = hit-call score of the fitted dose curve at least 0.9, where 1 is the maximum; inactive = score below 0.9.

Read-out in one test: CYP2C8 (gene 1558)
Kind of test: LTEA_HepaRG_CYP2C8: Life Technologies and Expression Analysis (LTEA) Assay for CYP2C8 using HepaRG (AID 2283483). Particulars: mRNA level, 48 h; actives raise or lower the signal. In outline: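 HepaRG (human liver line), 48 h chemical exposure, 8-pt half-log series from 100 uM, 0.5% DMSO vehicle. Readout: CYP2C8 transcript by qRT-PCR, housekeeping-normalized. Bidirectional fit vs DMSO baseline.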
As for `CCCCC(CC)COC(=O)c1ccc(C(=O)OCC(CC)CCCC)cc1` (stereo unspecified), the result was inactive.
Same read-out and setting: to `Cc1c(-c2cccnc2)c2ccccc2n1CCCCC(=O)O` belongs “inactive”; to `Oc1ccc2c(c1)-c1ccccc1C2`, “inactive”; to `CC(C)CCCCCCOC(=O)c1ccc(C(=O)OCCCCCCC(C)C)c(C(=O)OCCCCCCC(C)C)c1`, “inactive”.
Still for that read-out and setting: with `CC(C)CC(C)(O)C#CC(C)(O)CC(C)C` (stereo unspecified) the entry was “inactive”; with `CCOC(=O)COc1ccc2c(c1)CC(NCC(O)c1cccc(Cl)c1)CC2` (stereo unspecified), “inactive”.
As for `CCn1nc(Cc2ccccc2)cc1C1CCN(C[C@H]2C[C@H](N(C)[C@@H](C(=O)O)C(C)C)C[C@@H]2c2cccc(F)c2)CC1`, the AC50 is 24.6 µM (active).
With `COC(=O)CC(=O)OC`, the call was inactive.

Read-out in the next test: CYP2C9 (gene 1559)
Kind of test: LTEA_HepaRG_CYP2C9: Life Technologies and Expression Analysis (LTEA) Assay for CYP2C9 using HepaRG (AID 2283484). Particulars: mRNA level, 48 h; actives raise or lower the signal. The method in brief:
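HepaRG, 48 h dosing, 8-pt half-log series, top 100 uM, 0.5% DMSO vehicle. Read-out: CYP2C9 transcript by TaqMan qRT-PCR, housekeeping-normalized (ACTB/GAPDH/POLR2A). Gain or loss fitted vs DMSO baseline.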
In the case of `CC(C)(O)c1coc(S(=O)(=O)NC(=O)Nc2c3c(cc4c2CCC4)CCC3)c1`, the molecule was called inactive.
Turning to `Cn1cnc([N+](=O)[O-])c1Sc1ncnc2nc[nH]c12`, the AC50 is 9.87 µM (active).
Take `CCOCCOCCOCCO`: the call was inactive.
In the case of `O=C(CCCCCCCCc1cccnc1)N1CCC(C=C(c2ccccc2)c2ccccc2)CC1`, the AC50 is 31.2 µM (active).
Turning to `CCOC(=O)CC(CC(=O)OCC)(OC(C)=O)C(=O)OCC`, the outcome was inactive.
Turning to `Cc1ccc(C)c(O)c1`, the outcome was inactive.
Same read-out and setting: to `CCCCC(CC)COC(=O)CCCCCCCCC(=O)OCC(CC)CCCC` (stereo unspecified) belongs “inactive”; to `O=C(O)c1cc(N=Nc2ccc(S(=O)(=O)Nc3ccccn3)cc2)ccc1O`, “inactive”.
As to `CCN(C(=O)c1cc(C)cc(OC[C@H](C)Nc2ccncc2)c1)C(C)C`, the AC50 is 56.6 µM (active).
Take `CC(=O)OC[C@H]1O[C@@](COC(C)=O)(O[C@H]2O[C@H](COC(C)=O)[C@@H](OC(C)=O)[C@H](OC(C)=O)[C@H]2OC(C)=O)[C@@H](OC(C)=O)[C@@H]1OC(C)=O`: the molecule was classed as inactive.
The same measure, in the same setting: to `CCCCCCc1ccc(O)cc1O` belongs “inactive”.
With `CN(C)c1ccc(Cc2ccc(N(C)C)cc2)cc1`, the AC50 is 90.8 µM (active).
Regarding `Cc1[nH]cnc1C[C@H]1CCc2c(C)c3ccccc3n2C1=O`, the AC50 was 28.7 µM (active).
`O=C(O)c1cccc(Oc2ccccc2)c1`: the result was inactive.
On the same count and under the same terms, with `CC(C)=CCCC(C)=CC=O` the entry was “inactive”.
`O=C(NS(=O)(=O)/C=C/c1ccccc1)c1ccc(F)cc1Cl`: the result was inactive.
For the molecule `Cc1c(-c2cccnc2)c2ccccc2n1CCCCC(=O)O`, the molecule was called inactive.
Consider `Oc1ccc2c(c1)-c1ccccc1C2`, for which the result was inactive.
On to `CC(C)CCCCCCOC(=O)c1ccc(C(=O)OCCCCCCC(C)C)c(C(=O)OCCCCCCC(C)C)c1`, for which the molecule was called inactive.
Still for that read-out and setting: to `CC(C)CC(C)(O)C#CC(C)(O)CC(C)C` (stereo unspecified) belongs “inactive”; to `CCOC(=O)COc1ccc2c(c1)CC(NCC(O)c1cccc(Cl)c1)CC2` (stereo unspecified), “inactive”.
In the case of `CCn1nc(Cc2ccccc2)cc1C1CCN(C[C@H]2C[C@H](N(C)[C@@H](C(=O)O)C(C)C)C[C@@H]2c2cccc(F)c2)CC1`, the AC50 was 27.8 µM (active).
For the molecule `COC(=O)CC(=O)OC`, the molecule was called inactive.

Read-out in another test: CYP2E1 (gene 1571)
Kind of test: LTEA_HepaRG_CYP2E1: Life Technologies and Expression Analysis (LTEA) Assay for CYP2E1 using HepaRG (AID 2283485). The conditions noted are these: mRNA level, 48 h; actives raise or lower the signal. The method in brief:
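Assay uses 48 h exposure of HepaRG hepatic cells, eight concentrations to 100 uM. Expression of CYP2E1 is quantified by TaqMan qRT-PCR with ACTB, GAPDH and POLR2A normalization; curves fitted in both directions relative to vehicle.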
As to `CC(C)(O)c1coc(S(=O)(=O)NC(=O)Nc2c3c(cc4c2CCC4)CCC3)c1`, the AC50 is 36.8 µM (active).
On the same count and under the same terms, to `Cn1cnc([N+](=O)[O-])c1Sc1ncnc2nc[nH]c12` belongs 1.45 µM (active); to `CC[C@H](C)C(=O)O[C@H]1C[C@@H](C)C=C2C=C[C@H](C)[C@H](CC[C@@H]3C[C@@H](O)CC(=O)O3)[C@H]21`, 29.8 µM (active).
With `CCOCCOCCOCCO`, the molecule was classed as inactive.
In the case of `O=C(CCCCCCCCc1cccnc1)N1CCC(C=C(c2ccccc2)c2ccccc2)CC1`, the AC50 was 14.1 µM (active).
In the case of `CCOC(=O)CC(CC(=O)OCC)(OC(C)=O)C(=O)OCC`, the molecule was classed as inactive.
As to `Cc1ccc(C)c(O)c1`, the outcome was inactive.
Take `CCCCC(CC)COC(=O)CCCCCCCCC(=O)OCC(CC)CCCC` (stereo unspecified): the outcome was inactive.
With `O=C(O)c1cc(N=Nc2ccc(S(=O)(=O)Nc3ccccn3)cc2)ccc1O`, the molecule was called inactive.
As for `CCN(C(=O)c1cc(C)cc(OC[C@H](C)Nc2ccncc2)c1)C(C)C`, the AC50 is 27.9 µM (active).
Turning to `CC(=O)OC[C@H]1O[C@@](COC(C)=O)(O[C@H]2O[C@H](COC(C)=O)[C@@H](OC(C)=O)[C@H](OC(C)=O)[C@H]2OC(C)=O)[C@@H](OC(C)=O)[C@@H]1OC(C)=O`, the outcome was inactive.
Take `CCCCCCc1ccc(O)cc1O`: the result was inactive.
Take `CN(C)c1ccc(Cc2ccc(N(C)C)cc2)cc1`: the AC50 is 50 µM (active).
Same read-out and setting: to `Cc1[nH]cnc1C[C@H]1CCc2c(C)c3ccccc3n2C1=O` belongs 17.6 µM (active).
On to `O=C(O)c1cccc(Oc2ccccc2)c1`, for which the result was inactive.
`CC(C)=CCCC(C)=CC=O`: the molecule was called inactive.
Regarding `O=C(NS(=O)(=O)/C=C/c1ccccc1)c1ccc(F)cc1Cl`, the AC50 was 22.3 µM (active).
Turning to `CCCCC(CC)COC(=O)c1ccc(C(=O)OCC(CC)CCCC)cc1` (stereo unspecified), the outcome was inactive.
The same measure, in the same setting: to `Cc1c(-c2cccnc2)c2ccccc2n1CCCCC(=O)O` belongs “inactive”; to `Oc1ccc2c(c1)-c1ccccc1C2`, “inactive”; to `CC(C)CCCCCCOC(=O)c1ccc(C(=O)OCCCCCCC(C)C)c(C(=O)OCCCCCCC(C)C)c1`, “inactive”.
Regarding `CC(C)CC(C)(O)C#CC(C)(O)CC(C)C` (stereo unspecified), the AC50 was 64.7 µM (active).
`CCOC(=O)COc1ccc2c(c1)CC(NCC(O)c1cccc(Cl)c1)CC2` (stereo unspecified): the result was inactive.
On to `CCn1nc(Cc2ccccc2)cc1C1CCN(C[C@H]2C[C@H](N(C)[C@@H](C(=O)O)C(C)C)C[C@@H]2c2cccc(F)c2)CC1`, for which the AC50 was 20.4 µM (active).
With `COC(=O)CC(=O)OC`, the concentration at half-maximal activity (AC50) is 33 µM (active).

Broadly, the AC50 is the midpoint of the concentration-response curve, whichever way the signal moves.
